Source: PubChem
In the library only some 4% were active in any assay of this set; here they are far more common.
DENV2 CPE: inhibitors of DENV2 cytopathic effect | 1.7% of 350,000 active | CPE inhibition, % at 9.99 µM | DENV2-infected cells, cytopathic effect rescue, plate reader; in the data active = CPE inhibition above about 20%, passing the limit was not always enough; inconclusive = no clear call, values can overlap the other calls; tested in BHK-21 cells
MLL AF4-AF9 inh: inhibitors of human MLL-AF4/AF9 interaction | P42568 | inhibition, % at 10 µM | 0.47% of 350,000 active | AlphaScreen, biotin-AF4 peptide binding to FLAG-AF9;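 active = every replicate reaching a set inhibition limit, whatever the replicate mean, cut at about 25% in these data; inconclusive = mean inhibition reaches that limit but some replicates miss it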
Target sequence (P42568 whole entry, looked up): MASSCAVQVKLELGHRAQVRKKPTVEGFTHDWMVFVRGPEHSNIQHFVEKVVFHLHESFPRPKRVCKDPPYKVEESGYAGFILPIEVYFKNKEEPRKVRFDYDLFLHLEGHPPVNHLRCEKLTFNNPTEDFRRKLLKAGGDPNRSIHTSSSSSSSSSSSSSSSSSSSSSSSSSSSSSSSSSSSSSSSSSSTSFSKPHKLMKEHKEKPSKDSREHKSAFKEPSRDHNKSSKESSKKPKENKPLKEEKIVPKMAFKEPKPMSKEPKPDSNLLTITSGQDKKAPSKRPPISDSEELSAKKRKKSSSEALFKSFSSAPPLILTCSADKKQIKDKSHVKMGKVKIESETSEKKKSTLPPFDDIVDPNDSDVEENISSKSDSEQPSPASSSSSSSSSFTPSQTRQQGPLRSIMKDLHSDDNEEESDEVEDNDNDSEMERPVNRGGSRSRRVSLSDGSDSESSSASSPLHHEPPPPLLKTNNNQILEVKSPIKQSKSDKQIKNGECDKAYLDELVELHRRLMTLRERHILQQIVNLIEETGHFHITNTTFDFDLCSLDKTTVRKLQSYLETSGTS
ERAP1 inh: blocks human ERAP1 aminopeptidase activity; 0.15% of 340,000 active; recombinant ERAP1, Leu-AMC fluorescence, 60 min; Q9NZ08; inhibition, % at 10.7 µM;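 active = mean replicate inhibition of at least 30%, or all replicates individually reaching that 30% level; inactive = mean below 30% and not every replicate reaching it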
FGF22 binding-1: FGF22 (human) thermal shift binding. activity (Tm shift, normalised), % at 9.99 µM. AID 651658. 1.5% of 340,000 active. Q9HCT0. recombinant FGF22 thermal shift, SYPRO orange fluorescence; percent of sucrose octasulfate shift, DMSO zero;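 active = mean Tm shift, scaled 0 neutral to 100 positive control, at about 1.3% or above, every replicate too, limit read from the data; inconclusive = no clear call, values can overlap the other calls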
RAD52 anneal inh: blocks human RAD52 DNA annealing | P43351 | recombinant RAD52 DNA annealing, FRET fluorescence | inhibition, % at 18.7 µM | 0.46% of 360,000 active;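 active = every replicate showing at least 50% inhibition; inconclusive = mean inhibition at least 50% but not in every replicate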
FGF22 binding-2: binds human FGF22 shifting its melting temperature; 2% of 1,000 active; recombinant FGF22 thermal shift, SYPRO orange fluorescence; shares compounds with FGF22 binding-1; thermal shift activity, °C (ΔTm) at 38 µM; AID 720646;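 active = fitted rise in melting shift crosses a set limit at or below the top valid dose tested; inconclusive = flat fit at mid-level activity, or a poor quality fit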
TSA no protein: compound-only SYPRO artifact for FGF22 binders; compound-only SYPRO orange thermal shift counter-screen, no protein; AC50, µM (titrated, usually from 38 µM); shares compounds with FGF22 binding-1; 2% of 1,000 active; AID 743019;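 active = rising signal whose fitted curve reaches the 0.54 level within the top valid dose, showing a melting point, actives reach about 13 µM in these data; inactive = the rest, including activity in the opposite direction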; also: value is where the raw curve crosses a fixed level and not half-maximal
Numbers stand for hits.

For COc1cccc(CN2[C@H](CO)[C@@H](c3ccccc3)C23CN(C(=O)C2CCOCC2)C3)c1 the results were DENV2 CPE inactive, MLL AF4-AF9 inh inactive, ERAP1 inh inactive, FGF22 binding-1 inactive and RAD52 anneal inh inactive.
For COc1ccc(-c2sc3cc(OC)c(OC)cc3c2C#CCO)cc1 the results were DENV2 CPE inactive, MLL AF4-AF9 inh inactive, ERAP1 inh inactive and RAD52 anneal inh inactive.
`C[C@H](CO)N1C[C@H](C)[C@H](CN(C)C(=O)C2CCC2)Oc2cc(C#CCN(C)C)ccc2S1(=O)=O` gave DENV2 CPE inactive, MLL AF4-AF9 inh inactive, ERAP1 inh inactive, FGF22 binding-1 inactive and RAD52 anneal inh inactive.
`COc1cc(NS(=O)(=O)c2ccc(NS(=O)(=O)c3ccc(NC(C)=O)cc3)cc2)nc(OC)n1` gave DENV2 CPE inactive, MLL AF4-AF9 inh inactive, ERAP1 inh inactive, FGF22 binding-1 1.4, RAD52 anneal inh inactive, FGF22 binding-2 inactive and TSA no protein inactive.
For C[C@H](CO)N1C[C@H](C)[C@@H](CN(C)C(=O)C2CC2)Oc2cc(C#Cc3ccccn3)ccc2S1(=O)=O the results were DENV2 CPE inactive, MLL AF4-AF9 inh inactive, ERAP1 inh inactive, FGF22 binding-1 inactive and RAD52 anneal inh inactive.
CCOc1ccccc1N(CC(=O)Nc1cccc(OC)c1)S(=O)(=O)c1ccccc1 was read as DENV2 CPE inactive, MLL AF4-AF9 inh inactive, ERAP1 inh inactive, FGF22 binding-1 inactive and RAD52 anneal inh inactive.
For CCCN1[C@H](C(=O)N2CCCCC2)[C@@H](CO)[C@@H]2Cn3c(cccc3=O)[C@@H]21 the results were DENV2 CPE inactive, MLL AF4-AF9 inh inactive, ERAP1 inh inactive, FGF22 binding-1 inactive and RAD52 anneal inh inactive.
`Cc1ccc(S(=O)(=O)N[C@H]2C=C[C@@H](CC(=O)NCc3ccc(Cl)c(Cl)c3)O[C@H]2CO)cc1` gave DENV2 CPE inactive, MLL AF4-AF9 inh inactive, ERAP1 inh inactive, FGF22 binding-1 1.3, RAD52 anneal inh inactive, FGF22 binding-2 inactive and TSA no protein inactive.
O=[N+]([O-])c1cccc(S(=O)(=O)Nc2ccc(-c3ccc(N4CCOCC4)nn3)cc2)c1 was read as DENV2 CPE inactive, MLL AF4-AF9 inh inactive, ERAP1 inh inactive, FGF22 binding-1 2.5, RAD52 anneal inh inactive, FGF22 binding-2 inactive and TSA no protein inactive.
Screening CC(C)(C)[S@](=O)N1Cc2cc(C(=O)N[C@@H]3CCN(Cc4ccccc4)C3)nc(-c3cccc(-c4cccnc4)c3)c2[C@@H]1CCO returned DENV2 CPE inactive, MLL AF4-AF9 inh inactive, ERAP1 inh inactive, FGF22 binding-1 2.1, RAD52 anneal inh inactive, FGF22 binding-2 inactive and TSA no protein inactive.
Screening Nc1nonc1-n1nnc(C(=O)N/N=C/c2cccnc2)c1CSc1ccc(Cl)cc1 returned DENV2 CPE inactive, MLL AF4-AF9 inh inactive, ERAP1 inh inactive, FGF22 binding-1 2.7, RAD52 anneal inh inactive, FGF22 binding-2 inactive and TSA no protein inactive.
Screening Cc1ccc(S(=O)(=O)Nc2ccc3c(c2)C(=O)N([C@@H](C)CO)C[C@H](C)[C@H](CN(C)C(=O)NC2CCCCC2)O3)cc1 returned DENV2 CPE inactive, MLL AF4-AF9 inh inactive, ERAP1 inh inactive, FGF22 binding-1 inactive and RAD52 anneal inh inactive.
Cc1noc(C)c1NC(=O)N(C)C[C@@H]1OCCCC[C@H](C)Oc2ccc(NC(=O)Nc3ccc(F)cc3)cc2C(=O)N([C@@H](C)CO)C[C@H]1C was read as DENV2 CPE inactive, MLL AF4-AF9 inh inactive, ERAP1 inh inactive, FGF22 binding-1 inactive and RAD52 anneal inh inactive.
For O=C1C(=O)C(c2ccccc2)C(=O)C1c1ccccc1 (stereo not drawn) the results were DENV2 CPE inactive, MLL AF4-AF9 inh inactive, ERAP1 inh inactive, FGF22 binding-1 5.8, RAD52 anneal inh inactive, FGF22 binding-2 inactive and TSA no protein inactive.
For C/C=C/c1ccc([C@H]2[C@@H](CO)N3CCCCN(C(=O)Nc4ccc(OC)cc4)C[C@H]23)cc1 the results were DENV2 CPE inactive, MLL AF4-AF9 inh inactive, ERAP1 inh inactive, FGF22 binding-1 inactive and RAD52 anneal inh inactive.
Screening O=C(O)c1cccc(NS(=O)(=O)c2ccc(Cl)c(C(=O)Nc3cccc([N+](=O)[O-])c3)c2)c1 returned DENV2 CPE inactive, MLL AF4-AF9 inh inactive, FGF22 binding-1 1.8, RAD52 anneal inh inactive, FGF22 binding-2 inactive and TSA no protein inactive.
For CCNC(=O)C1(C)CCCN(C(=O)C2(c3ccc(Cl)cc3)CCCC2)C1 (stereo not drawn) the results were DENV2 CPE inactive, MLL AF4-AF9 inh inactive, ERAP1 inh inactive, FGF22 binding-1 1.6, RAD52 anneal inh inactive, FGF22 binding-2 inactive and TSA no protein inactive.
CO[C@H]1CN(C)C(=O)c2ccc(NC(=O)CC(F)(F)F)cc2OC[C@H](C)N(C(=O)C2CCOCC2)C[C@@H]1C was read as DENV2 CPE inactive, MLL AF4-AF9 inh inactive, ERAP1 inh inactive, FGF22 binding-1 inactive and RAD52 anneal inh inactive.
`Cc1ccc(NC(=O)COC(=O)Cn2cnc3c2c(=O)n(C)c(=O)n3C)cc1F` gave DENV2 CPE inactive, MLL AF4-AF9 inh inactive, ERAP1 inh inactive, FGF22 binding-1 30, RAD52 anneal inh inactive, FGF22 binding-2 inactive and TSA no protein inactive.
`CC(C)NC(=O)Nc1cccc2c1O[C@@H](CN(C)Cc1ccc3c(c1)OCO3)[C@@H](C)CN([C@@H](C)CO)C2=O` gave DENV2 CPE inactive, MLL AF4-AF9 inh inactive, ERAP1 inh inactive, FGF22 binding-1 inactive and RAD52 anneal inh inactive.
`CO[C@H]1CN(C)C(=O)c2ccc(NC(=O)C3CCC3)cc2OC[C@@H](C)N(Cc2cccnc2)C[C@H]1C` gave DENV2 CPE inactive, MLL AF4-AF9 inh inactive, ERAP1 inh inactive, FGF22 binding-1 inactive and RAD52 anneal inh inactive.
For COc1ccc(S(=O)(=O)N[C@@H]2C=C[C@H](CC(=O)NCCc3ccccc3)O[C@@H]2CO)cc1 the results were DENV2 CPE inactive, MLL AF4-AF9 inh inactive, ERAP1 inh inactive, FGF22 binding-1 1.4, RAD52 anneal inh inactive, FGF22 binding-2 inactive and TSA no protein inactive.
`COC(=O)CCC(=O)OC1(C)C(=O)C2=CN(Cc3ccccc3)C(c3ccc(OC)cc3)=CC2=C(Br)C1=O` (stereo not drawn) gave DENV2 CPE inactive, ERAP1 inh inactive, FGF22 binding-1 inactive and RAD52 anneal inh inactive.
Screening O=C(C[C@@H]1CC[C@@H]2[C@H](COC[C@@H](O)CN2Cc2cc(F)ccc2F)O1)NCc1ccc(Cl)cc1 returned DENV2 CPE inactive, MLL AF4-AF9 inh inactive, ERAP1 inh inactive, FGF22 binding-1 inactive and RAD52 anneal inh inactive.
For C(=N\Nc1nc2ccccc2[nH]1)/c1ccccc1 the results were DENV2 CPE inactive, MLL AF4-AF9 inh inactive, ERAP1 inh inactive, FGF22 binding-1 inactive and RAD52 anneal inh inactive.
CN1C(=O)c2cc(NC(=O)C3CCOCC3)ccc2OC[C@@H]2O[C@H](CC(=O)NCc3ccc4c(c3)OCO4)CC[C@@H]21 was read as DENV2 CPE inactive, MLL AF4-AF9 inh inactive, ERAP1 inh inactive, FGF22 binding-1 inactive and RAD52 anneal inh inactive.
